Data on eight compounds can be found in PubChem BioAssay (NCI).

Some test systems named below: NCI-H23 lung; NCI-H226 lung; NCI-H322M lung; HOP-62 NSCLC; NCI-H460 lung; HOP-92 NSCLC; NCI-H522 lung; A549/ATCC NSCLC; 786-0 renal; DU-145 prostate; K-562 leukemia; MALME-3M melanoma; MDA-MB-231 breast; RXF 393 renal; SF-268 CNS; SF-295 CNS; SF-539 CNS; UACC-257 melanoma; M14 melanoma.
Holding throughout (assay): NCI-60 one-dose screen, 48 h (100 = growth as untreated, 0 = no growth, -100 = all killed)
Common to all, as to conditions: 10 µM unless noted

Compounds without any hit were thinned out: in the full panel of roughly 83,000, 20% have a hit.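 Method: cells in 96-well plates; compound added at one concentration; 48 h incubation; percent growth measured; values under 10 scored active.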 A number with no mark means an inactive call. Active and inactive are the calls of the source.

On to `COc1ccc(C2CC(c3ccccc3)=NN2c2nc(C)c(C(C)=O)s2)cc1` (configuration not stated), for which the growth is 99.3% with NCI-H23 lung; 101% with NCI-H226 lung; 98.6% in the assay on NCI-H322M lung; 101% with HOP-62 NSCLC; 106% in the assay on NCI-H460 lung; 95.4% in the assay with HOP-92 NSCLC. Further, the growth with NCI-H522 lung was 88.3%; in the assay with A549/ATCC NSCLC, 98.7%; with 786-0 renal, 101%; in the assay with DU-145 prostate, 102%; with K-562 leukemia it was 95%; in the assay on MALME-3M melanoma it was 95.2%. For the same compound, the growth was 96.6% in the assay on MDA-MB-231 breast; 94.1% in the assay with RXF 393 renal; 91.3% with SF-268 CNS; 99% in the assay with SF-295 CNS; 94.3% with SF-539 CNS; 102% with UACC-257 melanoma. Besides, the growth in the assay with M14 melanoma is 97.3%.
For the compound `N#C/C(=C\c1ccc(Br)cc1)n1nnc2ccccc21`, the growth in the assay on NCI-H23 lung was 13.5%; in the assay with NCI-H226 lung, -23.9% (active); with NCI-H322M lung, -12.2% (active); with HOP-62 NSCLC, 17.9%; in the assay on NCI-H460 lung it was -23.2% (active); in the assay with HOP-92 NSCLC it was -15% (active). In addition, the growth with NCI-H522 lung was -6.64% (active); with A549/ATCC NSCLC it was 18.1%; with 786-0 renal, 5.88% (active); with DU-145 prostate, 14.5%; in the assay with K-562 leukemia, 14.5%; in the assay with MALME-3M melanoma it was 24.1%. The growth in the assay with MDA-MB-231 breast was 0.304% (active); in the assay on RXF 393 renal it was -15.4% (active); with SF-268 CNS, 23.9%; in the assay with SF-295 CNS it was 16.1%; in the assay on SF-539 CNS, -3.55% (active); in the assay on UACC-257 melanoma, 13.4%. For the same compound, in the assay with M14 melanoma, the growth is 10.7%.
For `C=CCOc1cccc(/C=C2\SC(=Nc3ccc(O)cc3)NC2=O)c1`, the growth with NCI-H23 lung was 40.2%; in the assay on NCI-H226 lung, -9.25% (active); in the assay on NCI-H322M lung, 53.5%; in the assay with HOP-62 NSCLC, 25.6%; with NCI-H460 lung it was 2.23% (active); in the assay with HOP-92 NSCLC, 30.8%. Further, the growth is -10.9% (active) in the assay with NCI-H522 lung; 18.6% with A549/ATCC NSCLC; 11.2% with 786-0 renal; 5.29% (active) with DU-145 prostate; 5.21% (active) in the assay on K-562 leukemia; 58.3% in the assay with MALME-3M melanoma. Further, the growth was -12.1% (active) with MDA-MB-231 breast; -12.8% (active) in the assay on RXF 393 renal; 19.3% in the assay with SF-268 CNS; 7.15% (active) with SF-295 CNS; -38.1% (active) in the assay with SF-539 CNS; 68.4% in the assay with UACC-257 melanoma. Moreover, the growth with M14 melanoma is 9.92% (active).
As for `COc1ccc(/C=C2\C=C(c3ccccc3)N(CCc3ccccc3)C2=O)cc1OC`, the growth in the assay with NCI-H23 lung was 68.4%; with NCI-H226 lung, 29.7%; in the assay with NCI-H322M lung it was 8.42% (active); with HOP-62 NSCLC, -30% (active); in the assay with NCI-H460 lung, 20.5%; in the assay on HOP-92 NSCLC it was -4.05% (active). In addition, the growth is 42.5% in the assay with NCI-H522 lung; 32.9% with A549/ATCC NSCLC; 8.93% (active) in the assay on 786-0 renal; 69% with DU-145 prostate; 47.6% in the assay with K-562 leukemia; 39.3% with MALME-3M melanoma. For the same compound, the growth in the assay on MDA-MB-231 breast is 29.6%; in the assay on RXF 393 renal, -3.29% (active); in the assay on SF-268 CNS, 55.2%; in the assay on SF-295 CNS it was 26.8%; in the assay with SF-539 CNS it was 42.1%; in the assay with UACC-257 melanoma, 69.3%. Also, the growth with M14 melanoma is 51.5%.
Consider `COc1cc2c(cc1OC)-c1ccc3cc4c(cc3c1N(CCCn1ccnc1)C2)OCO4`, for which the growth in the assay with NCI-H23 lung was 16.6%; with NCI-H226 lung, 51.9%; in the assay on NCI-H322M lung it was 76.9%; with HOP-62 NSCLC, 24.9%; in the assay with NCI-H460 lung it was 6.34% (active); in the assay on HOP-92 NSCLC, 26.8%. Also, the growth with NCI-H522 lung was -19.1% (active); in the assay with A549/ATCC NSCLC it was 56.2%; in the assay with 786-0 renal it was 35.1%; in the assay with DU-145 prostate it was 39.6%; in the assay on K-562 leukemia, 20.4%; in the assay on MALME-3M melanoma, 47.8%. The growth with MDA-MB-231 breast is 56.7%; in the assay on RXF 393 renal, 57.8%; in the assay on SF-268 CNS, 34.4%; with SF-295 CNS it was 27.7%; in the assay with SF-539 CNS it was 13.3%; in the assay on UACC-257 melanoma, 52.8%. Further, in the assay on M14 melanoma, the growth is 27.1%.
`CS(=O)(=O)c1ccc(-c2nc3cc(Cl)ccc3n2CC(=O)NO)cc1`: the growth in the assay on NCI-H23 lung was 94.7%; with NCI-H226 lung it was 88.7%; in the assay on NCI-H322M lung, 98.6%; in the assay on HOP-62 NSCLC, 97.1%; in the assay on NCI-H460 lung it was 101%; with HOP-92 NSCLC, 98%. Further, the growth in the assay on NCI-H522 lung was 86.3%; in the assay on A549/ATCC NSCLC, 94.1%; in the assay on 786-0 renal, 99.5%; in the assay on DU-145 prostate, 101%; in the assay with K-562 leukemia, 95.7%; with MALME-3M melanoma it was 108%. In addition, the growth was 93.8% in the assay with MDA-MB-231 breast; 94.9% with RXF 393 renal; 89.2% with SF-268 CNS; 98% in the assay with SF-295 CNS; 101% in the assay on SF-539 CNS; 102% in the assay with UACC-257 melanoma. Also, the growth in the assay with M14 melanoma is 93.6%.
`CN1CCN(C(=O)[C@]23CCC(C)(C)C[C@@H]2C2=CC[C@@H]4[C@@]5(C)Cc6c([nH]c7ccccc67)C(C)(C)[C@@H]5CC[C@@]4(C)[C@]2(C)CC3)CC1`: the growth with NCI-H23 lung was 93.3%; in the assay with NCI-H226 lung, 86.9%; with NCI-H322M lung, 88.6%; with HOP-62 NSCLC, 80%; with NCI-H460 lung, 75.8%; in the assay on HOP-92 NSCLC it was 70.7%. In addition, the growth was 78.2% with NCI-H522 lung; 69.4% with A549/ATCC NSCLC; 74.4% with 786-0 renal; 84.6% in the assay with DU-145 prostate; 66.1% with K-562 leukemia; 90.2% with MALME-3M melanoma. Further, the growth was 79% in the assay with MDA-MB-231 breast; 80.1% with RXF 393 renal; 84.6% in the assay on SF-268 CNS; 92.2% in the assay with SF-295 CNS; 76.7% with SF-539 CNS; 86.1% in the assay on UACC-257 melanoma. The growth in the assay with M14 melanoma is 78%.
Regarding `COc1cc2c(=O)n(CCCn3ccnc3)c3c4cc5c(cc4ccc3c2cc1OC)OCO5`, the growth with NCI-H23 lung was 5.18% (active); with NCI-H226 lung it was -42.5% (active); in the assay on NCI-H322M lung, 17.5%; in the assay with HOP-62 NSCLC, 10.5%; with NCI-H460 lung, -9.42% (active); in the assay with HOP-92 NSCLC, -5.78% (active). Besides, the growth in the assay with NCI-H522 lung was 5.91% (active); with A549/ATCC NSCLC, 22%; in the assay on 786-0 renal, -57.3% (active); in the assay with DU-145 prostate it was 15.2%; in the assay on K-562 leukemia, 24%; in the assay on MALME-3M melanoma it was 39.9%. Besides, the growth in the assay on MDA-MB-231 breast is 7.7% (active); in the assay on RXF 393 renal, -27% (active); in the assay on SF-268 CNS it was 29%; with SF-295 CNS, -18.4% (active); in the assay with SF-539 CNS, -20.2% (active); in the assay on UACC-257 melanoma it was 3.98% (active). In addition, the growth with M14 melanoma is -4.48% (active).
